Rows were chosen to be rich in hits. Some 5.5% of all compounds tested hit in one or more screens of this group.
Mito fusion act: qHTS Assay for Small Molecule Inhibitors of Mitochondrial Division or Activators of Mitochondrial Fusion; S. cerevisiae fusion-defective mutant growth rescue, CellTiterGlo 48 h; Potency, µM (doses to about 46.1 µM), for the others: at the top dose growth rescue (activation), usual class: activators; 0.23% of 320,000 active; further: % of control where 0% means no effect; nearly all actives have a fitted effect of over 45% in size
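Compounds are tested for their ability to restore growth of mitochondrial fusion-defective yeast strains at non-permissive 37C in YPEG medium over 48 hours. Viability is quantified by luciferase luminescence.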
Gal4-VP16 FLuc: VP16 counterscreen qHTS for inhibitors of ROR gamma transcriptional activity; Drosophila S2 Gal4-VP16 UAS-luciferase, luminescence, 20 h; Potency, µM (highest dose often 53.6 µM), without a hit: at the highest dose activity, negative = inhibition, most hits filed as inhibitors; 3.5% of 310,000 active;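 further: Gal4-VP16 expression switched on by copper sulfate through the metallothionein promoter; on the % scale 0 is the no-effect control and ±100 the full control effect; nearly all actives have a fitted effect of over 50% in size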
uPA surface inh: qHTS for Inhibitors of Cell Surface uPA Generation. cell surface uPA generation assay, qHTS. Potency, µM (series often up to 38.3 µM), without a hit: top-dose activity change, negative = inhibition, actives largely listed as inhibitors. 0.31% of 330,000 active; active means well fitted inhibition curve with a large enough effect; inconclusive means small, poorly fitted or top-dose-only effect; inactive means no such curve, though single readings can be large or run the other way; tested in mouse RAW 264.7 cells; further: on the % scale 0 is the no-effect control and ±100 the full control effect; nearly all actives have a fitted effect of over 55% in size
Chronic BCR inh: qHTS Assay to Find Inhibitors of Chronic Active B-Cell Receptor Signaling. Potency, µM (doses to about 46.1 µM), for inactives: top-dose activity change, negative = inhibition, hits mostly inhibitors. 0.05% of 340,000 active. ABC-DLBCL IkBa-CBG/CBR reporter, luminescence ratio, 4 h. AID 493014, 2011; active means well fitted inhibition curve with a large enough effect in the signal ratio, with a control signal flat, not every such curve was filed as active; inconclusive means small, poorly fitted or top-dose-only effect, or effect the other way, or a change in a side signal; the % refers to the signal ratio;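 further: plate controls were basal doxycycline-induced cells for no effect and cells given 10 µM MG132 for full effect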
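Compounds up to 46 uM were incubated four hours with TMD8 cells whose green CBG68 luciferase is fused to IkappaBalpha; red CBR luminescence normalised the signal, and concentration-effect curves were fitted to fusion, red and ratio data.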
RORg inh: qHTS for inhibitors of ROR gamma transcriptional activity; Nuclear receptor ROR-gamma (Mus musculus), P51450; Drosophila S2 Gal4-RORgamma UAS-luciferase reporter, 20 h; Potency, µM (top dose mostly 53.6 µM), without a hit: at the highest dose activity change, negative = inhibition, most hits filed as inhibitors; 5.4% of 310,000 active; AID 2551, 2010; further: on the % scale 0 is the no-effect control and ±100 the full control effect; nearly all actives have a fitted effect of over 60% in size
Target sequence (P51450 whole entry, looked up, the tested form may be a part): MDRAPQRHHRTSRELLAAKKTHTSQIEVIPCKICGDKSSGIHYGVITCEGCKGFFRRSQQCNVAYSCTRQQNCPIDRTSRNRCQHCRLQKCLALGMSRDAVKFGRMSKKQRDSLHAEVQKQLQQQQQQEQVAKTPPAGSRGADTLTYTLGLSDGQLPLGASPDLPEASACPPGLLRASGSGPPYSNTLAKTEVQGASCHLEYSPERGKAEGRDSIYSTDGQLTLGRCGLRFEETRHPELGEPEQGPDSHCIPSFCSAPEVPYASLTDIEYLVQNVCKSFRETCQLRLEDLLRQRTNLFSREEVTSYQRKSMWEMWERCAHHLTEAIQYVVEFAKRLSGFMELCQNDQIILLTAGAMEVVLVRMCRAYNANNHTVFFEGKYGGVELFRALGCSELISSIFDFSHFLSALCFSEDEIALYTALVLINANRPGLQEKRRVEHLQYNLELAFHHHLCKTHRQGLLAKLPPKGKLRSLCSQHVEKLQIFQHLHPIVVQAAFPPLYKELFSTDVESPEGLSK
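Luminescence from a UAS-regulated Photinus luciferase reporter in stably transfected Drosophila Schneider cells is measured; decreased signal marks ROR gamma inhibition. Fusion expression is induced by 700 uM copper sulfate for 20 hr.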
Integrin act MD: qHTS for Activators of Integrin-Mediated Alleviation for Muscular Dystrophy; Potency, µM (top dose mostly 38.3 µM), for the others: at the top dose activation, actives largely listed as activators; 0.064% of 350,000 active; AID 624291, 2012; alpha7betagal myoblasts, beta-gal FDG fluorescence, 48 h;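 further: 100% = response of the positive control SU9516; nearly all actives have a fitted effect of over 60% in size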
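Alpha7betagal+/- myoblasts (passage 13) were plated 16-24 hr, then exposed to compounds (1:260 dilution of DMSO stock) for 48 hours at 37C. After MPER lysis, β-galactosidase reporter activity was read as FDG fluorescence (ex 480/em 540) after 30 minutes.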
Numbers without * were called inactive; ? = inconclusive; . = no result shown; [ ] = another dose, or the depositor's remark. Unless noted, the call rests on the fitted dose curve; in most records, active means well fitted curve in the direction sought with a large enough effect; inconclusive means small, poorly fitted or top-dose-only effect, or another doubt; inactive means no such curve, though single readings can be large; an effect the other way counts as inactive or inconclusive. Potency means the concentration at half of the fitted maximal effect.

SMILES | Mito fusion act | Gal4-VP16 FLuc | uPA surface inh | Chronic BCR inh | RORg inh | Integrin act MD
C=CCc1cccc(C=NNC(=O)CN2CCN(Cc3ccccc3)CC2)c1O | 4% | . | . | . | . | .
Cc1nnc(N(Cc2ccco2)C(=O)c2cccc(C#N)c2)s1 | -4% | 1% | -1% | ? | 13µM* | 8%
COc1ccc(CCNc2ncnc3[nH]ncc23)cc1OC | -3% | 13µM* | -10% | ? | -27% | -32%
CCOC(=O)COc1ccccc1/C=C\[N+](=O)[O-] | 0% | 3.5µM* | -16% | ? | 16µM* | -44%
S=C(NCCc1ccccc1)N1CCCC1 | . | . | 7% | . | . | 35%
COCCCn1cnc2oc3nc4ccccc4nc3c2c1=O | 0% | 1.3µM* | 2% | 9% | ? | -9%
CC1=C(C)C(C)=C(C#N)C(=C(C#N)C#N)N1 | 0% | -1% | 4% | ? | 2% | 9%
COc1ccc(NC(=O)c2cc3ccccc3oc2=O)cc1 | . | . | . | . | . | 19%
O=C(N/N=C/c1ccccc1)c1ccco1 | -7% | -5% | -14% | ? | -17% | ?
Cc1cccc(NC2=NC(=S)N(CC#N)C23CCCCC3)c1 | -12% | ? | -5% | ? | 11µM* | -9%
COc1ccccc1C(=O)Nc1nc2ccccc2[nH]1 | -36% | 0.5µM* | -3% | ? | 0.25µM* | -14%
O=C(/C=C/c1ccc(Cl)c(Cl)c1)NC1=NCCS1 | 6% | ? | -7% | -1% | 7.9µM* | 6%
COc1ccc(C(=O)Nn2c(SCC(=O)NCc3ccccc3)nc3ccccc3c2=O)cc1 | 1% | 3% | -10% | ? | 10µM* | -14%
Cc1ccc(C(=O)Cc2ccccc2)c(O)c1 | . | . | 3% | . | . | 3%
COc1ncc2nc(CCc3ccccc3)c(=O)n(Cc3ccc(F)cc3)c2n1 | . | -11% | . | . | 29% | .
CC1(C)CCc2cc(-c3ccnc(=S)[nH]3)ccc2O1 | -2% | 3.2µM* | -1% | 0% | 1.8µM* | ?
O=C(NCCN1C(=O)S/C(=C/c2cccnc2)C1=O)c1cccs1 | -1% | . | -30% | -12% | . | -23%
CSc1ncc(Cl)c(C(=O)Nc2ccc(C)c(C)c2)n1 | -29% | -10% | -6% | -5% | 1% | -17%
Cc1c(-c2ccccn2)c(=O)[nH]n1-c1ccc(F)cc1 | 0% | ? | -7% | -1% | 6.3µM* | -1%
Cc1cc(OC(C)C(=O)Nc2cccnc2)ccc1Cl (stereo not given) | 13% | -11% | -2% | 4% | 22% | -16%
COc1ccc(OC)c(C2C=C(C34CC5CC(CC(C5)C3)C4)NC(=S)N2)c1 (stereo not given) | ? | 3.2µM* | 0% | 2% | 3.2µM* | -6%
O=C(N/N=C\C=C\c1ccc2c(c1)OCO2)c1cccnc1 | -6% | 11µM* | -29% | ? | 5.6µM* | -43%
O=C(CSc1ccc2c(c1)OCCO2)Nc1ncccc1O | -1% | . | -19% | ? | . | -1%
S=C(Nc1ccccc1)c1nc2ccccc2s1 | -7% | 0.71µM* | ? | ? | 1.1µM* | 6%
CCOC(=O)c1c(C)oc2c1c1c(c3ccccc32)OCN(Cc2ccccn2)C1 | -1% | 11µM* | 1% | -1% | 7.1µM* | 23%
SMILES | Mito fusion act | Gal4-VP16 FLuc | uPA surface inh | Chronic BCR inh | RORg inh | Integrin act MD
Fc1ccc(NC(=S)N2CCN(c3ncccn3)CC2)cc1 | 3% | 17% | -3% | 5% | ? | 32%
O=C(NCCN1CCOCC1)c1ccncc1 | 0% | 2% | -3% | ? | -13% | 11%
CC(C)(C)/C(O)=C/c1nc2ccccc2[nH]c1=O | 9% | -12% | -3% | 1% | -2% | 17%
COc1ccccc1-c1cc(C(=O)N2CCCC2)no1 | -1% | -5% | -6% | ? | -29% | 0%
COC(=O)c1ccc(NC(=O)CSCc2ccccc2)cc1 | 1% | 17% | 2% | -1% | ? | 19%
CN(Cc1nccs1)C(=O)c1cc(COc2cccc3cnccc23)on1 | 2% | 13µM* | ? | -3% | -34% | 0%
Cc1cccc(Cc2c(C)nc3nc(SCc4cccc(F)c4)nn3c2C)c1 | . | . | . | 16% | . | .
Cc1cc(Cl)ccc1NC(=S)NCc1cccs1 | -8% | 8.9µM* | 2% | 10% | 4µM* | 23%
O=S(=O)(CCSc1nc2ccccc2o1)c1nc2ccccc2s1 | -2% | ? | ? | ? | ? | -57%
Cc1nc(C(C)N(C)Cc2nc(-c3ccc4c(c3)OCO4)no2)c(C)s1 (stereo not given) | -1% | ? | 0% | ? | 18µM* | -2%
Cc1ccc2nc(NCc3ccccc3)c(C=NCc3ccccc3)c(=O)n2c1 | 7.9µM* | 7% | -1% | ? | 47% | -36%
C[C@@H]1CC=C[C@H]2[C@H]1C(=O)N(Cc1ccccc1)[C@H]2c1ccc2ccccc2c1/C=C/c1ccccc1 | 22% | 0% | -8% | 7% | -15% | 4%
COc1cnc(N(C)C)nc1Sc1ccc(Cl)cc1 | 3% | -9% | 0% | -1% | 25% | 5%
CCNC(=O)CSc1nc(-c2ccc(F)cc2)cs1 | -4% | 2% | 0% | -4% | 1% | 5µM*
CCOC(=O)CSCC(NC(=O)OC(C)(C)C)C(=O)OCC (stereo not given) | 2% | ? | 7% | 0% | 7.1µM* | -18%
COc1ccc(NC(=O)Cc2ccccc2)cn1 | -1% | 4% | -3% | 13% | 23% | 5%
O=C(CCC(=O)c1cccs1)NCc1ccc(Cl)cc1 | 1% | 2% | 1% | 16% | 1% | -14%
COc1cccc(C(C[N+](=O)[O-])c2c(C)[nH]n(-c3ccccc3)c2=O)c1 (stereo not given) | -16% | 7.9µM* | 1% | ? | ? | -8%
